PubChem BioAssay

Tests used:
[1] = test system: Human papillomavirus type 1a protein E7 (residues 44-93); test: HPV1a E7 fragment binders on microarrays, primary screen, biochemical, small-molecule microarray, residues 44-93, 635 nm fluorescence (AID 1108); details: small-molecule microarray binding, fluorescence 635 nm; higher = more signal;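 also: E7 fragment applied at 1 µg/mL in TBST for 1 h at 4 C; score combines spot fluorescence with its signal to noise ratio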
[2] = modulators of HCV replicon luciferase signal, primary screen, HCV replication inhibitor project, Huh7 cells, luciferase reporter (AID 1109); details: 48 h, higher = more signal;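 also: huh7 hepatoma cells harbouring a luciferase neomycin HCV replicon reporter; luciferase luminescence as measure of HCV replicon replication; test concentration not given here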
[3] = target: Left-right determination factor 2 (Homo sapiens) (UniProt O00292); test: LEFTY2 binders on small-molecule microarrays, primary screen, biochemical, small-molecule microarray, 635 nm fluorescence scan (AID 1110); details: LEFTY2 binding, higher = more signal
Chain of Left-right determination factor 2 (Homo sapiens) (O00292 whole entry, looked up): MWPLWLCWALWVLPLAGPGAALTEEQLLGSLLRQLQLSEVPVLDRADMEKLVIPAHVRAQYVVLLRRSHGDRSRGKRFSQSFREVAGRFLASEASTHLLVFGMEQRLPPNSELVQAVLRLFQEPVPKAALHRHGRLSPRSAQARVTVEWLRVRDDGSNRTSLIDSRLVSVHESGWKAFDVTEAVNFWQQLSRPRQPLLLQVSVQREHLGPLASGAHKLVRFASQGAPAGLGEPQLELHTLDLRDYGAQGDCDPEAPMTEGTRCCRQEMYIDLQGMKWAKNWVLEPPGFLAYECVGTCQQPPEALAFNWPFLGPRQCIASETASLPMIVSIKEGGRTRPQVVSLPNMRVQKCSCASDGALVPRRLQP

[4] = target: Calmodulin-1 (Homo sapiens) (UniProt P0DP23); test: CALM1 binders on microarrays, EGTA buffer, profiling panel, biochemical, small-molecule microarray, Cy5-labelled CALM1 (AID 1111); details: Cy5-CALM1 binding fluorescence, higher = more signal;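 also: labelled calmodulin applied in Tris saline Tween buffer holding calcium plus EGTA and DTT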
[5] = target: Calmodulin-1 (Homo sapiens) (UniProt P0DP23); test: calcium-bound CALM1 binders on microarrays, profiling panel, artefact control for SMM control-protein annotation, biochemical, small-molecule microarray, Cy5-labelled CALM1, plus calcium (AID 1112); details: Cy5-CALM1 binding fluorescence, higher = more signal;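 also: score merges spot fluorescence with signal to noise from triplicate slides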
[6] = small-molecule microarray binders of probe aWnt5a, primary screen, biochemical, biotinylated probe, 635/667 nm fluorescence (AID 1113); details: higher = more signal;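 also: score merges 667 nm fluorescence intensity with signal-to-noise per printed feature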
[7] = small-molecule microarray binders of probe aShh, primary screen, biochemical, biotinylated probe, 635/667 nm fluorescence (AID 1114); details: higher = more signal;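 also: probe is biotin-labelled aShh protein from a stem cell growth factor screen; measures binding of labelled protein to compounds printed on the slide; score merges feature fluorescence at 667 nm with signal-to-noise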
[8] = small-molecule microarray binders of probe aNog, primary screen, biochemical, biotinylated probe, 635/667 nm fluorescence (AID 1115); details: higher = more signal;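 also: probe is biotinylated aNog protein used at 0.15 µg/mL for 1 h at 4 C; z-score combines 667 nm fluorescence of each spot with its signal to noise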
[9] = target: Torsin-1A-interacting protein 1 (Homo sapiens) (UniProt Q5JTV8); test: LAP1 binders from COS7 cell lysate, primary screen, small-molecule microarray, 635/667 nm fluorescence (AID 1116); details: COS7-hLAP1 lysate binding, 635 nm fluorescence, higher = more signal
Chain of Torsin-1A-interacting protein 1 (Homo sapiens) (Q5JTV8 whole entry, looked up): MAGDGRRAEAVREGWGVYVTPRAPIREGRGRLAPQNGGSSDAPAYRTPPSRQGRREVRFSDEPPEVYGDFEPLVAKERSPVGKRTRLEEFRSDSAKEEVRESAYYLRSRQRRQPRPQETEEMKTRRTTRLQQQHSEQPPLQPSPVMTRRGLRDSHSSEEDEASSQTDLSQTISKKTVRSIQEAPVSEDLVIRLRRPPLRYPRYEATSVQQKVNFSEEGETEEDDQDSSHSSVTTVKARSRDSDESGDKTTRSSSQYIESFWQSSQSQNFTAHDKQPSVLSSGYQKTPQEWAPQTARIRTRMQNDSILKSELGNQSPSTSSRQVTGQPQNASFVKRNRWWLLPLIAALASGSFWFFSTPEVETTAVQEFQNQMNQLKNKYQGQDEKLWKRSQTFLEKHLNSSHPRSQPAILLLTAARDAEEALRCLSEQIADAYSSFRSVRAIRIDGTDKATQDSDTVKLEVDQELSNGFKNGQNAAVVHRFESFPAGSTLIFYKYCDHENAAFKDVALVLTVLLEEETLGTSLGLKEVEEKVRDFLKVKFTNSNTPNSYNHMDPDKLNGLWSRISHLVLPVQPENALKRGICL

[10] = target: Alpha-bungarotoxin (Bungarus multicinctus) (UniProt P60615); test: alpha-bungarotoxin binders on microarray, profiling panel, artefact control for SMM control protein annotation, biochemical, small-molecule microarray, Alexa647 label, 635/667 nm fluorescence (AID 1117); details: alpha-BTX-A647 binding fluorescence, higher = more signal
Chain of Alpha-bungarotoxin (Bungarus multicinctus) (P60615 whole entry, looked up): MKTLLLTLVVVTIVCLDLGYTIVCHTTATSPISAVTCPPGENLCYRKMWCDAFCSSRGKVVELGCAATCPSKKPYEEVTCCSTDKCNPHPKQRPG

Compound	composite z-score [1]	z-score [2]	composite z-score [3]	composite z-score [4]	composite z-score [5]	composite z-score [6]	composite z-score [7]	composite z-score [8]	composite z-score [9]	composite z-score [10]
C=CC[C@]12N=C(c3ccc(OCCCO)cc3)O[C@H]1c1ccccc1N(CCS(=O)(=O)c1ccccc1)C2=O	1.41	-2.26	0.559	1.17	0.289	0.0775	0.54	-0.484	0.863	1.02
CS(=O)(=O)CCOC(=O)C1=CC(CCCO)=CC(c2ccc(CN3CCCC3)cc2)N(Cc2cccc(OC(F)(F)F)c2)C=C1C(=O)OCCS(C)(=O)=O (stereo not given)	1.22	-2.99	0.558	0.784	0.217	0.133	0.0434	-0.149	1.17	0.822
COCCOC(=O)N1C(=O)[C@@]2(c3ccccc31)[C@H](C(N)=O)[C@H]1C(=O)O[C@H](c3ccccc3)[C@H](c3ccccc3)N1[C@@H]2c1ccc(O)cc1	1.37	-0.328	0.113	0.0186	-0.346	-0.199	-0.0769	-0.334	-0.602	-0.364
O=C1OCC=C[C@H]2OC34C=CCN(Cn5nnc6ccccc65)C(=O)[C@H]3N(CCCCCO)C(=O)[C@@H]4[C@@H]12 (stereo not given in full)	-0.129	-0.0996	-1.3	-0.497	0.0598	0.184	-0.209	0.105	3.17	-0.464
Cc1c(NC(=O)/C(C#N)=C/c2cccc([N+](=O)[O-])c2)c(=O)n(-c2ccccc2)n1C	0.785	-1.44	0.285	0.619	-0.249	-0.0819	-0.0793	-0.346	0.38	0.0071
COC(=O)C(CC#Cc1ccc2c(c1)[C@]1(C(=O)N2)[C@H](c2ccccc2OCCO)N2[C@H](c3ccccc3)[C@H](c3ccccc3)OC(=O)[C@H]2[C@@H]1C(=O)O)C(=O)OC	1.43	-0.567	0.17	1.61	0.701	0.0597	0.218	0.0258	0.967	1.94
COc1ccc([Si](C)(C)[C@@H]2[C@@H](CCn3cc([C@H](O)c4ccccc4)nn3)O[C@]3(C(=O)N(Cc4cccc(N5CCC5=O)c4)c4ccccc43)[C@H]2C)cc1	-0.206	-2.78	0.187	-0.15	-0.263	-0.0919	-0.0035	-0.0211	0.392	0.0808
C#CCN(C/C=C/c1ccccc1)[C@H](CO)c1ccccc1	-0.414	-1.74	0.171	-0.653	-0.472	-0.0919	-0.262	-0.326	-0.0349	-0.0338
CC(=CC1CCCCC1)[C@@H](NC(=O)c1cccnc1)c1ccc(-c2ccccc2)cc1	0.0493	-2.14	-0.405	0.139	0.735	-0.13	-0.0403	0.747	-0.217	-0.124
C=C(C(=O)CC[C@H](OC(C)=O)c1ccccc1OCCO)C(C)C	-0.949	-4.51	-0.343	-0.296	-1.33	-0.119	-0.352	-0.124	4.35	-0.423
O=C(CS)NCCCCCNC(=O)[C@H]1C[C@H]2C(=O)NCC(=O)N2[C@H]1c1cccc(OCCO)c1	-1.02	1.34	-0.356	-0.213	0.787	-0.152	0.294	-0.311	-0.631	0.854
NC(=O)NCC#Cc1ccc2c(c1)[C@]1(C(=O)N2)[C@H](C(=O)O)[C@H]2C(=O)O[C@H](c3ccccc3)[C@H](c3ccccc3)N2[C@@H]1c1ccc(O)cc1	0.443	-0.539	-0.317	1.6	0.717	0.216	0.346	1.61	0.412	1.5
O=C1O[C@@H](c2ccccc2)[C@@H](c2ccccc2)N2[C@@H](c3ccccc3OCCO)[C@]3(C(=O)Nc4ccccc43)[C@@H](C(=O)O)[C@H]12	1.32	-0.73	-0.0445	0.995	-0.842	-0.0924	-0.229	-0.18	0.584	1.04
COCCOC(=O)N1C(=O)[C@@]2(c3ccccc31)[C@H](C(=O)N1CCc3cc(OC)c(OC)cc3C1)[C@H]1C(=O)O[C@H](c3ccccc3)[C@H](c3ccccc3)N1[C@@H]2c1ccc(O)cc1	1.13	-0.515	0.337	1.38	0.116	-0.0125	-0.0769	0.511	1.94	1.65
CN1C(=O)C2C=CC(C(O)C=Cc3ccc([N+](=O)[O-])cc3)N(Nc3ccccc3)C2C1=O (stereo not given)	1.31	0.599	0.407	0.447	-0.384	0.0182	0.207	-0.175	0.582	0.627
CC(C)C(=C=CC[C@H](O)c1ccc(CO)o1)CCO	1.21	-1.12	-0.0171	-0.26	-0.649	-0.15	-0.0793	-0.0827	0.843	0.963
CCCCCCc1nc(-c2ccc(-c3ccc(Cl)c(Cl)c3)o2)cc2c1[Si](C(C)C)(C(C)C)O[C@H]2c1ccccc1	-0.545	-0.674	-0.0324	-0.365	0.077	-0.264	0.0723	-0.141	-0.741	0.622
CN1CCC(CCCO)=CC1c1cccs1 (stereo not given)	-1.03	-0.132	-0.0692	-0.949	-0.431	-0.176	-0.0474	-0.305	0.427	-0.0493
[N-]=[N+]=Nc1ccccc1C[C@]1(C(=O)N2CCCCC2)COC(c2ccc(OCCCO)cc2)=N1	1.44	-2.43	-0.241	1.35	0.234	0.117	-0.217	-0.673	1.03	0.465
COc1ccc(C#Cc2ccc3c(c2)[C@]2(C(=O)N3)[C@H](c3ccc(O)cc3)N3[C@H](c4ccccc4)[C@H](c4ccccc4)OC(=O)[C@H]3[C@@H]2C(=O)N2CCc3cc(OC)c(OC)cc3C2)cc1	1.36	-1.11	0.406	1.02	0.745	-0.0643	-0.161	-0.0503	0.7	1.67
O=C1C2C=CC(C(O)C=Cc3ccc([N+](=O)[O-])cc3)N(Nc3ccccc3F)C2C(=O)N1c1ccccc1 (stereo not given)	1.47	-0.969	0.458	1.27	0.362	0.0037	0.166	0.581	1.18	1.12
O=C1C[C@@](C(=O)NCc2ccccc2)(c2ccc([N+](=O)[O-])cc2)[C@@H](c2ccc(CO)cc2)N1CC12CC3CC(CC(C3)C1)C2	1.37	-2.95	0.31	0.35	0.159	-0.101	-0.512	-0.374	0.538	0.766
O=C1O[C@H](c2ccccc2)[C@H](c2ccccc2)N2[C@H]1[C@@H](C(=O)NC[C@H](O)c1ccccc1)[C@]1(C(=O)Nc3ccccc31)[C@H]2c1ccc(O)cc1	0.69	-0.705	0.733	1.06	0.659	-0.124	-0.138	0.293	0.825	0.771
COc1ccc(C(O)C2C=CC3C(=O)N(C)C(=O)C3N2NC(=O)OC(C)(C)C)c2ccccc12 (stereo not given)	1.5	-1.45	-0.107	1.56	0.47	0.246	0.275	1.8	0.163	1.17
CC(C)[Si](C#C[Si](C(C)C)(C(C)C)C(C)C)(O[C@H](C)c1cn(Cc2ccccc2)nn1)C(C)C	1.2	0.16	0.409	0.634	0.142	-0.0893	-0.221	-0.33	0.182	0.717
